# ChEMBL document CHEMBL3988442, “University of Dundee, Small-Polar-MMV Screening Library” (2021)
# Hit rate of the full screen: of about 48,000 compounds, about 13,000 (27%) showed an effect of 50% or more. Some of the results follow.
# Tested on: Wolbachia pipientis
# Assay: Anti-Wolbachia Cell-Based Screen
# Format: functional
# Parameters: scale not given: in the data most compounds retested in dose-response had high values
# Settings: 5 µM
row,Structure (SMILES),Percent Effect
1,COc1ccccc1Oc1ncccc1CNC(=O)C1COC(=O)N1 (stereo unspecified),98.82%
2,CC(C)c1nc(NC(=O)CCCn2cccc2)n(C)n1,-8.102%
3,COc1ccc(C(=O)NCc2ccon2)cc1F,-47.25%
4,COc1cccc(CC(=O)N2CCc3ncnc(NCCO)c3CC2)c1,-0.2896%
5,O=C1CC(NCc2cccc(O)c2)CN1CCc1cccc(Cl)c1 (stereo unspecified),126.2%
6,NC(=O)NCCC(=O)NCc1cccnc1N1CCc2ccccc2C1,5.248%
7,CC1=NN(c2ccc(C(=O)N3CCCC(n4ccnc4)C3)cc2)CC1 (stereo unspecified),-6.024%
8,CC(C)NC(=O)C1CN(C(=O)c2ccc(F)cc2)CC12CCOCC2 (stereo unspecified),19.27%
9,Cc1nn(C)cc1CN(C)c1nccc(-c2cn(C)nc2C)n1,-19.87%
10,OCC1CCCCN1Cc1nc(Cc2cccc(F)c2)no1 (stereo unspecified),-3.414%
11,Cc1cccnc1C(=O)N1CCCCC1c1[nH]ncc1S(C)(=O)=O (stereo unspecified),-7.963%
12,Cc1nc(Nc2nccs2)cc(C2CCCN2C2CCOCC2)n1 (stereo unspecified),-3.7%
13,CC(C)(C)NC(=O)c1cnc2n1CCCC2,-4.757%
14,O=C(NS(=O)(=O)c1ccc2c(c1)CCC2)C1COCCO1 (stereo unspecified),-6.627%
15,Cc1cn2c(n1)CCC(NS(=O)(=O)c1sc(C)nc1C)C2 (stereo unspecified),-17.67%
16,NC(=O)c1c(NC(=O)C2CCCO2)sc2c1CCc1ccccc1-2 (stereo unspecified),117%
17,COCc1noc(-c2ccc(N(C)Cc3nccs3)nc2)n1,22.14%
18,COCCN1CCCn2cnc(CNC(=O)N(C)C)c2C1.O=C(O)C(F)(F)F.O=C(O)C(F)(F)F,-21.14%
19,Cc1ccc(N2CCc3ncc(CNc4ccccn4)n3CC2)nn1,114.5%
20,CC(C)NC(=O)N1C[C@H]2C[C@H](C(=O)N3CCCC3)[C@@H](C1)O2,-51.72%
21,O=C(CCn1cncn1)NCC1CCCC1,2.005%
22,Cc1ccc(N2CCCC3(CCN(C(=O)C4CC4)C3)C2)nn1 (stereo unspecified),2.415%
23,CCC[C@@H]1CN(Cc2cnc(-c3cccs3)nc2)C[C@H]1C(=O)O,-4.575%
24,CCS(=O)(=O)N1CCCC2(CCCN2Cc2cccc(F)c2)C1.O=C(O)C(F)(F)F (stereo unspecified),-5.383%

row,Structure (SMILES),Percent Effect
1,c1cnn(CC2CN(CC3CCCCC3)CCO2)c1 (stereo unspecified),102.2%
2,CCc1noc(C(C)N2CCN(c3ncnc4sccc34)CC2)n1 (stereo unspecified),-87.61%
3,Cc1cc(F)ccc1N1CCCC(NC(=O)CCc2ccncc2)C1 (stereo unspecified),111.2%
4,O=C1O[C@@H]2CN(S(=O)(=O)N3CCCC3)C[C@@H]2N1CCc1cccc(Cl)c1,9.806%
5,Cc1cnnn1Cc1nnn2c1CN(Cc1ccccn1)CCC2.O=C(O)C(F)(F)F,-8.238%
6,O=C(O)C1(Cc2cc(-c3ccccc3F)no2)CCOCC1,118.9%
7,CC(C)NC(=O)N1C[C@H](OCc2cccnc2)[C@H]2COC[C@H]21.O=C(O)C(F)(F)F,112.7%
8,CCCS(=O)(=O)N1C[C@H]2OC(=O)N(CCc3cccc(Cl)c3)[C@H]2C1,-3.172%
9,CCCc1noc(CN2CCCC2c2c(C)nn(C)c2OC)n1 (stereo unspecified),-3.307%
10,CCOc1ccc(CN2CC[C@@](C)(O)[C@@H](Cc3ccccc3)C2)cn1,4.384%
11,Cc1csc(NC(=O)[C@@H]2C[C@H]3[C@H](CCN3c3ncccn3)O2)n1.O=C(O)C(F)(F)F,118%
12,Cc1cccc(CN2CCN(C(=O)c3cc(Cl)c[nH]c3=O)CC2)c1,-10.72%
13,CCn1ccnc1CN1CCC(Oc2ccccc2F)(C(=O)O)CC1,-0.1414%
14,Cc1ccc2nc(C3CCCN3Cc3nnc(C)s3)[nH]c2c1 (stereo unspecified),-155.9%
15,O=C(Cc1ccccc1)NCCNS(=O)(=O)C1CCCCC1,110.7%
16,COC(=O)N1CC[C@@]2(C1)[C@H](OC)CN(c1ccccc1)S2(=O)=O,101.1%
17,CC(C)c1nc2n(n1)CC(NCc1ncc(-c3ccccc3)o1)CC2 (stereo unspecified),-0.3467%
18,COCc1cccc(CNC(=O)c2c(C)noc2C(C)C)c1,76.98%
19,CCOc1ccc2nc(CN3CCC(CNC(C)=O)C3)ccc2c1 (stereo unspecified),0.9569%
20,N[C@H]1CC[C@@H](NC(=O)c2ccc3nc(-c4ccc(F)cc4)cn3c2)CC1,-22.5%
21,CC(C)N(C(=O)Cn1c(-c2ccco2)cc2cccnc21)C(C)C.Cl,129.4%
22,CC(C)c1nnc(NC(=O)N(C)Cc2ccc(C(N)=O)cc2)s1,102.8%
23,Cc1nnsc1CN1C[C@@H]2CC[C@H](C1)N(Cc1ccccc1)C2,-5.089%
24,Cc1cc(O)nc(C2CCN(C(=O)CO)CC2)n1,98.46%

row,Structure (SMILES),Percent Effect
1,CCN(CC)Cc1ccc(C(=O)N2CCCCC2Cn2cccn2)o1 (stereo unspecified),-4.824%
2,CC(NC(=O)N1CCC2(C1)OCCO2)c1cccc(Cl)c1 (stereo unspecified),-15.89%
3,Cc1nc(C(=O)N2CCC3(CC2)CC(=O)N(CC2CCCO2)C3)cs1 (stereo unspecified),9.74%
4,CC(C)COC1CC2(CCN(C(=O)Cc3ccccn3)CC2)C1.O=C(O)C(F)(F)F,-2.519%
5,Cc1nnc(CN2CCCC(c3cc(C(N)=O)[nH]n3)C2)o1 (stereo unspecified),-6.189%
6,CC(=O)c1cccc(NC(=O)CN2CCCCC2C(=O)N2CCCC2)c1 (stereo unspecified),-9.292%
7,COc1cccc(-c2noc(C3CCN(Cc4cn(C)nc4C)C3)n2)c1 (stereo unspecified),-2.203%
8,CC(C)n1cc(C(=O)N2CCC(n3cc(C(C)(C)C)nn3)CC2)cn1,5.915%
9,CN(CCc1ccccn1)C(=O)c1cccs1.Cl,100.7%
10,CN1CCC(N(C)CCC(=O)N2CCN(Cc3cccc(F)c3)CC2)C1 (stereo unspecified),-12.08%
11,CC(C)c1nc(CC(=O)N2CCCC(n3cncn3)C2)cs1 (stereo unspecified),-6.104%
12,CSc1ccsc1C(=O)NS(=O)(=O)c1ccc(F)cc1,-34.42%
13,CC(C)C(=O)N1CC[C@H]2N(C)CC[C@@]2(C(=O)Nc2cccnc2)CC1.O=C(O)C(F)(F)F.O=C(O)C(F)(F)F,118.9%
14,CC(=O)N1CCC2(CCN(CC3CCCCC3)C2)CC1,-14.93%
15,Cc1nonc1C1CCCN1CCC(=O)N1CCc2ccccc2C1 (stereo unspecified),3.529%
16,CC(C)NC(=O)[C@@]12CCO[C@@H]1CCN(Cc1ccc3c(c1)OCO3)C2.O=C(O)C(F)(F)F,90.31%
17,CN1CCN(Cc2ccc(Cl)cc2)CC1C(=O)O (stereo unspecified),102.4%
18,Cc1cc(N(C)CCN(C)C2CCCC2)n2nc(C)cc2n1,9.952%
19,CC(C)N1CCC(c2nc3ccc(-c4ccnn4C)cn3n2)CC1.O=C(O)C(F)(F)F,101.4%
20,COc1cccc(CN2CCN(c3noc(C(C)C)n3)CC2)c1F,-2.027%
21,COCCN1CCCC2(CCN(c3cccc(C(F)(F)F)n3)C2)C1=O (stereo unspecified),-1.331%
22,CN(C)CCO[C@H]1C[C@@H](O)C12CCN(c1cnccn1)CC2,0.5833%
23,Cc1ccc2[nH]c(CNC(=O)C3CC4(CCNCC4)CN3C)nc2c1C (stereo unspecified),105.7%
